# Compound activity (PubChem)
# Only some compounds are listed: those with a hit (about 7.2% of all), similar ones and a draw of the others.
# VLA-4 inh: inhibition in a human VLA-4 binding assay; inhibition, % (about 7 µM as worked out from the volumes in the protocol); VLA-4 expressing cells, ligand binding flow cytometry; P13612; hit rate 0.2% among 330,000; in the data active means inhibition above about 50%
# Target sequence (P13612 whole entry, looked up): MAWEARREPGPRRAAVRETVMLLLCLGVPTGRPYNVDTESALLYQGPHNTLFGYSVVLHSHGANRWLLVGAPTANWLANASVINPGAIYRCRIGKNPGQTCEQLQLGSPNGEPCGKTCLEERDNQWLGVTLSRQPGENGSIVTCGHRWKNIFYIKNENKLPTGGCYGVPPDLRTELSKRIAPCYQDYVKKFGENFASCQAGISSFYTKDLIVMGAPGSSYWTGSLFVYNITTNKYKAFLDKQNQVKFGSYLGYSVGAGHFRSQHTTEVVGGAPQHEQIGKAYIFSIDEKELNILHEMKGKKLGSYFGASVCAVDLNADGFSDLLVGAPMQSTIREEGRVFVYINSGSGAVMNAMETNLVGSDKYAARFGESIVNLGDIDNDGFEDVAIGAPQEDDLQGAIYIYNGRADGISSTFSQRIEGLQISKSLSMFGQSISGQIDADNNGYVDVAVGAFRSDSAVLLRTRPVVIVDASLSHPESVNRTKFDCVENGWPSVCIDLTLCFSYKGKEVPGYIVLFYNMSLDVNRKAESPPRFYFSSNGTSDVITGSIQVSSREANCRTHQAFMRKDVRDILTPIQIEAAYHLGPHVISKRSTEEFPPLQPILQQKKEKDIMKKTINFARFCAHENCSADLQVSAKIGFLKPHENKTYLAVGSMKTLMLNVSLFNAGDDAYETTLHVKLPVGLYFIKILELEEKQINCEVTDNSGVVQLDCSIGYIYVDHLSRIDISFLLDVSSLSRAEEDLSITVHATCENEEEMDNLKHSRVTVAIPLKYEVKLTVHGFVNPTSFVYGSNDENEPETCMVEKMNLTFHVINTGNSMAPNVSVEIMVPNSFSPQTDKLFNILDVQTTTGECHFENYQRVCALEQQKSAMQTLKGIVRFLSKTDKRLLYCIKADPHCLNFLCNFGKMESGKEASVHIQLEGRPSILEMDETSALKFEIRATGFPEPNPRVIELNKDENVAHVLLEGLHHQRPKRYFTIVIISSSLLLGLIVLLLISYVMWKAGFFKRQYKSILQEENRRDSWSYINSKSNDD
# ALR H2O2 inh: blocks human ALR sulfhydryl oxidase activity; purified ALR, DTT oxidation, H2O2 HRP-luminol luminescence; inhibition, % (test concentration not listed); hit rate 3.8% among 290,000; AID 485317;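 active means mean replicate inhibition above about 79%, with every replicate also reaching it, limit read from the data; inconclusive means only one of the two criteria met; inactive means mean below limit and not every replicate reaching it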
# A1 inh: inhibitors of the anti-apoptotic protein A1, read as caspase activation. MEF A1-2A-BIM cells, Caspase-Glo 3/7 luminescence, 3 h; percent of clofoctol response, vehicle zero. caspase activation, % (test concentration not listed). AID 2462. hit rate 0.066% among 330,000;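 active means over half of replicate activation scores above 10%, or exactly half above 10 with the replicate mean above 10; inconclusive means replicate mean below 10 yet half the replicates above 10; inactive means over half of replicates below 10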
# Efflux pump mplx: inhibitors of Candida antifungal efflux pumps expressed in yeast; S. cerevisiae Candida pump triplex, Nile Red efflux; inhibition, % at 10 µM; hit rate 0.44% among 330,000; AID 485275;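 active means plate passing quality check with inhibition over a set limit, or well fluorescence over plate mean plus 4 SD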;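 further: Nile Red retained in pooled yeast measured as flow cytometry median fluorescence; 0% = buffer negative control and 100% = Enniatin B positive control; higher means more Nile Red kept so more efflux inhibition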
# Mot1-301 SUMO: inhibitors of SUMOylation pathway: yeast Mot1-301 growth rescue; growth rescue, % at 18.8 µM; AID 2716; S. cerevisiae Mot1-301 growth rescue, ATP luminescence, 38.5C; percent above DMSO median, 100 means doubled; hit rate 1% among 320,000;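 active means every valid replicate shows activation above 250% relative to neutral control wells; inactive means the rest, any valid replicate at or below 250%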;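 further: OY570 slx delta 5 strain wells were the positive control but not used for scaling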
# AHR activator: activates the human aryl hydrocarbon receptor; P35869; AHR-responsive luciferase reporter cells, luminescence; activation, % at 5 µM; hit rate 2.5% among 320,000; AID 2796; in the data active means activation above about 47%;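 further: 0% = vehicle wells and 100% = reference agonist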
# Yeast Mot1 SUMO: inhibits SUMO pathway, affecting Mot1-301 yeast growth | shares compounds with Mot1-301 SUMO | S. cerevisiae Mot1-301 galactose growth, ATP luminescence, 24 h; -100 = growth of slx-deleted rescue strain | growth activity, percent, % at 42 µM | 2,300 tested, under 10 active;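 active means Signal drops as the depositor expects, and the fitted half-maximal dose is no more than ten times the top valid tested dose; inconclusive means Poor fit, or a flat curve whose signal drops by 30% to 70%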;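 further: more negative values mean stronger growth rescue toward the control strain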
# * hit, by the source's call; ? = inconclusive; . = not tested or not shown; + = active, no number; ! = not active in a repeat; [ ] = dose if it differs, or a comment.
SMILES,VLA-4 inh,ALR H2O2 inh,A1 inh,Efflux pump mplx,Mot1-301 SUMO,AHR activator,Yeast Mot1 SUMO
C=CCN1C(=O)/C(=C2/Sc3ccc(OC)cc3N2C)SC1=Nc1ccccc1,-12.5,-5.6,0.6,0.3,+,4.2,0.0
CC(=O)Nc1ccc(SCC(=O)c2cc(C)n(Cc3cccs3)c2C)cc1,11.4,-11.0,0.6,0.0,10.0,-12.1,.
Cc1cc(C)nc(NC2=NCCN2C(=S)Nc2c(C)cccc2C)n1,12.3,.,-0.5,-0.2,.,4.8,.
O=C(Nc1cccc([N+](=O)[O-])c1)c1cc(S(=O)(=O)N2CCOCC2)cs1,-9.1,-3.9,-0.4,-1.3,-1.2,11.8,.
COc1c2occc2c(OC)c2c(=O)cc(C(F)(F)C(F)(F)F)oc12,7.6,-11.5,0.3,0.0,9.1,41.0,.
COc1ccc(-c2nc(-c3ccccc3)c(-c3cc([N+](=O)[O-])ccc3C)[nH]2)cc1O,-4.0,61.7,-0.4,-0.1,1.5,21.1,.
COc1ccc(N2CCN(C(=O)Cn3nnc(-c4ccc(OC)c(OC)c4)n3)CC2)cc1,-2.9,-11.2,0.2,0.2,385.1*,0.2,0.3
Cc1cc(C)c(S(=O)(=O)NCC(c2cccnc2)N2CCN(Cc3ccccc3)CC2)c(C)c1 (stereo not given),11.6,6.2,-0.2,0.1,524.3*,4.7,0.0
Cc1ccc(N(CC(O)CN2CCCCC2)S(=O)(=O)c2ccccc2[N+](=O)[O-])cc1 (stereo not given),16.4,5.4,0.3,0.5,-7.9,-0.8,.
CSc1ccc(CNc2ccccn2)cc1,7.2,0.4,-4.6,0.0,-8.8,3.6,.
O=C(CSc1nnc(CNC(=O)c2ccco2)o1)Nc1nc2ccccc2s1,-0.2,-7.7,-0.1,-0.1,+,25.1,0.8
O=C(c1ccc(F)cc1)N1CCOCC1,3.1,5.2,0.7,0.0,1.1,-0.6,.
Cc1ccc(CNC(=O)CN(Cc2ccccc2)S(C)(=O)=O)cc1,-2.1,-1.5,0.5,-0.1,8.8,6.5,.
Cc1c(NC(=O)C(C)Sc2nnc(-c3ccccc3)o2)c(=O)n(-c2ccccc2)n1C (stereo not given),-5.8,0.8,-1.0,0.0,372.7*,-1.9,0.3
CCOC(=O)N1CCN(C(=O)c2ccc(CS(=O)(=O)c3c(Cl)cccc3Cl)o2)CC1,-17.9,-71.2,0.2,0.1,602.8*,1.3,0.1
CC(=O)Nc1ccc(-c2cc(NC(C)=O)n(-c3ccccc3)n2)cc1,6.5,-7.4,0.5,0.2,765.5,30.6,.
Cc1c(C(=O)NC(C)C)oc2c1-c1[nH]ncc1CC2,1.7,-47.5,0.4,0.1,+,12.8,0.4
Cc1ccc(NS(=O)(=O)c2cn(C)c(=O)n(C)c2=O)cc1C,16.5,.,-0.1,0.1,-7.7,-1.9,.
CCn1c(=O)n(CC(=O)NCC2CCCO2)c(=O)c2c3c(sc21)COC(C)(C)C3 (stereo not given),26.7,-4.0,-0.8,-0.1,-18.2,-2.3,.
CCOC(=O)Oc1ccc2c(=O)c(Oc3cc(C)cc(C)c3)coc2c1,6.4,-7.7,0.0,-0.2,-5.2,1.0,.
O=C(CN1CCN(Cc2ccc(Cl)cc2)CC1)N/N=C/c1ccncc1,-30.6,2.8,0.2,-0.1,373.6*,3.0,0.0
C[C@@]12C(=O)Nc3ccc(F)cc3C(=O)N1[C@H]1c3ccccc3OC[C@@H]1[C@@H]2c1ccccc1,0.8,2.9,0.0,-0.2,+,-1.4,-0.2
O=C(CSc1cccc[n+]1[O-])N1CCc2ccccc21,-0.4,.,0.4,0.2,898.4*,11.8,-0.6
Fc1ccc(-c2nc3ccncc3[nH]2)cc1,10.6,1.8,-3.4,0.1,3.7,31.3,.
CCOc1ccccc1NC(=O)C(OC(=O)C1CC1)c1ccccc1 (stereo not given),0.6,-7.5,0.4,0.0,116.3,5.8,.
SMILES,VLA-4 inh,ALR H2O2 inh,A1 inh,Efflux pump mplx,Mot1-301 SUMO,AHR activator,Yeast Mot1 SUMO
CCOC(=O)C(NC(=O)c1ccccc1)(N1CCOCC1)C(F)(F)F (stereo not given),0.8,-2.2,0.4,-0.1,+,0.0,0.0
O=C(CN1CCN(S(=O)(=O)c2ccc(F)cc2)CC1)c1ccc(O)c(O)c1,-8.1,.,-0.1,0.1,-18.5,3.6,.
CC(C)CN1CC(=O)N2C(c3ccccc3)c3[nH]c4ccccc4c3C[C@H]2C1=O (stereo not given in full),-99.9,-13.2,1.5,0.2,229.6,4.8,.
O=C(CCN=C1NS(=O)(=O)c2ccccc21)OCc1nnc(-c2ccc([N+](=O)[O-])cc2)o1,1.4,8.2,0.4,0.2,-2.7,4.0,.
C=CCn1c(SCC(=O)Nc2ccc(-c3nc4ccc(C)cc4s3)cc2)nnc1-c1ccccc1,40.6,0.0,-0.7,0.0,-0.5,-0.1,.
COc1cc(C(=O)Nc2cccc(C(C)=O)c2)cc(OC)c1OC,15.5,4.1,0.2,0.0,-17.8,11.5,.
CCC(=O)N(Cc1ccc2c(c1)OCO2)Cc1cc2cc(OC)ccc2[nH]c1=O,1.6,-11.8,0.2,0.0,375.6*,5.0,0.5
CCOc1ccc(CN(C)C(C)C(=O)NCc2ccccc2)cc1 (stereo not given),-0.3,2.6,0.7,-0.1,400.8*,2.8,-0.5
C=CCn1c(SCC(=O)Nc2sccc2C#N)nc2sc(C)c(C)c2c1=O,16.8,-2.9,0.4,0.2,-21.2,6.2,.
c1ccc(CNc2ccc3ccccc3n2)nc1,9.9,-22.5,-5.8,-0.1,364.7*,7.0,-1.6
CN(C)c1ccc(C(=O)N2CCCC(CCC(=O)N3CCN(c4ccccn4)CC3)C2)cc1 (stereo not given),-5.0,56.6,0.3,-0.1,553.6*,-1.0,-0.1
O=C(c1cc2ccccc2o1)N1CCN=C1SCc1cccc(F)c1,-0.4,-41.7,0.2,0.1,341.8,-1.8,.
CSc1nc(N)nc2c1ncn2CC(=O)NCC1CCCO1 (stereo not given),-8.8,.,-0.1,-0.2,2.5,0.1,.
COc1ccc(N2C(=O)CSC23CCCCC3)cc1,19.2,98.5*,-0.6,0.1,+,-2.1,0.8
CCCCNC(=O)C1C2C=CC3(CN(Cc4ccc(C)cc4)C(=O)C13)O2 (stereo not given),5.1,11.1,-0.7,-0.1,858.7*,1.7,0.1
O=C(NCc1ccccn1)C1Nc2ccc(C(F)(F)F)cc2C2C=CCC12 (stereo not given),-2.5,0.2,-0.2,0.2,561.7*,6.0,1.1
O=C(CN1C(=O)NC2(CCCC2)C1=O)NNC(=O)c1ccc(Br)cc1,8.8,23.0,?,0.1,-9.5,-1.4,.
